# Laboratory results reported in PubChem BioAssay (NCATS).
# Results filed as inconclusive are left out. Active and inactive are the calls of the source. The call rests on the fitted dose curve; in most records, active means well fitted cell-killing curve with a large enough effect; inconclusive means small, poorly fitted or top-dose-only effect, or effect the other way; inactive means flat fitted curve, though single readings scatter. Where a SMILES comes first, the peptide text is derived from it.
# Tested on: CASKI
# Assay: Primary qHTS to identify gynecologic anti-cancer compounds using libraries of approved drugs and bioactive compounds (AID 1345084); further: nearly all actives have a fitted effect of over 55% in size
# Details: Gynecologic cancer cell panel viability, ATPlite luminescence, 48 h; series mostly up to 57.5 µM; activity change, negative = cytotoxicity: at the top concentration
# How it was run: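 In this quantitative HTS, cell killing is estimated from loss of ATP-dependent luciferase light. Cells see five compound concentrations over a 48 h exposure.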
# On the % scale 0 is the no-effect control and ±100 the full control effect.
row,SMILES,"activity change, negative = cytotoxicity"
1,Nc1nc(CC(=O)Nc2ccc(CCNCC(O)c3ccccc3)cc2)cs1 (stereo unspecified),2.09% (inactive)
2,COc1ccc([C@@H]2N[C@H](C(=O)O)Cc3c2[nH]c2ccccc32)cc1CN1CCN(c2ccccc2F)CC1,2.84% (inactive)
3,CC1NC(=O)CNC(=O)C(C(C)C)NC(=O)C2CCCN2C(=O)C(C(C)C)NC(=O)C(Cc2c[nH]c3ccccc23)NC1=O (stereo unspecified) (cyclo(GAWVPV); configuration not given here),-1.93% [at 25.3 µM] (inactive)
4,O=C(O)C[C@H]1CCC(=O)[C@@H]1C/C=C\CCOC1OC(CO)C(O)C(O)C1O (stereo partly specified),-1.45% [at 38.5 µM] (inactive)
5,N#Cc1ccc2[nH]c(O)c(-c3ccc(CN4CCOCC4)cn3)c2c1,6.09% (inactive)
6,C=Cc1cc(O)cc2nc(-c3ccc(O)c(F)c3)oc12,-8.94% (inactive)
7,COc1ccc(C(OC2OC(CO)C(O)C(O)C2O)C(C)O)cc1 (stereo unspecified),-1.11% [at 38.5 µM] (inactive)
8,CC1CCC2(C(=O)OC3OC(COC4OC(CO)C(O)C(O)C4O)C(O)C(O)C3O)CCC3(C)C(=CCC4C5(C)CCC(O)C(C)(C(=O)O)C5CCC43C)C2C1(C)O (stereo unspecified),8.05% [at 11.6 µM] (inactive)
9,Cc1cc(N2CCCCC2)nc2ccccc12,10.6% (inactive)
10,C=CC1(C)CC2=CCC3C(C)(C(=O)O)CCCC3(C)C2CC1OC(C)=O (stereo unspecified),0.669% [at 38.5 µM] (inactive)
11,Cc1cc(Nc2ncc(Cl)c(Nc3ccccc3S(=O)(=O)C(C)C)n2)c(OC(C)C)cc1C1CCNCC1,-0.414% (inactive)
12,CCn1c2ccccc2c2cc(CNC)ccc21,-0.431% (inactive)
13,O=S(=O)(NC1CCNCC1)c1cc(S(=O)(=O)c2ccccc2)ccc1C(F)(F)F,-0.0539% (inactive)
14,CC1CCC2(C(=O)OC3OC(CO)C(O)C(O)C3O)CCC3(C)C(=CCC4C5(C)CC(O)C(O)C(C)(C(=O)O)C5CCC43C)C2C1(C)O (stereo unspecified),0.595% [at 25.3 µM] (inactive)
15,Cc1nnc(C(C)C)n1C1CC2CCC(C1)N2CC[C@H](NC(=O)C1CCC(F)(F)CC1)c1ccccc1 (stereo partly specified),-1.82% (inactive)
16,Cc1nn(C)c2c1C(c1ccc(C(F)(F)F)cc1)C(C#N)=C(N)O2 (stereo unspecified),18.7% (inactive)
17,CC(=O)[C@@H]1CC[C@]2(C(=O)O)CC[C@]3(C)C(CCC4[C@@]5(C)CC[C@H](O)C(C)(C)C5CC[C@]43C)C12 (stereo partly specified),8.85% [at 25.3 µM] (inactive)
18,COc1cc(/C=C/C(=O)OC(C)(C)C(OC2OC(CO)C(O)C(O)C2O)C(=O)OCc2ccc(OC3OC(CO)C(O)C(O)C3O)cc2)ccc1O (stereo unspecified),-0.204% [at 25.3 µM] (inactive)

row,SMILES,"activity change, negative = cytotoxicity"
1,Cc1cn2c(N)c(Cl)cc(C(=O)NCC3CCN(CC(C)C)CC3)c2n1,-0.182% (inactive)
2,OC[C@H]1O[C@@H](Oc2cc(O)cc(/C=C/c3ccc(O)cc3)c2)[C@H](O)[C@@H](O)[C@@H]1O,-19.7% (inactive)
3,CC(C)=CCC[C@](C)(O[C@@H]1O[C@H](CO[C@@H]2OC[C@@H](O)[C@H](O)[C@H]2O)[C@@H](O)[C@H](O)[C@H]1O)[C@H]1CC[C@]2(C)[C@@H]1[C@H](O)C[C@@H]1[C@@]3(C)CC[C@H](O[C@@H]4O[C@H](CO)[C@@H](O)[C@H](O)[C@H]4O[C@@H]4O[C@H](CO)[C@@H](O)[C@H](O)[C@H]4O)C(C)(C)[C@@H]3CC[C@]12C,4.71% [at 25.3 µM] (inactive)
4,COc1ccc2c(c1)OC[C@]1(O)c3cc4c(cc3O[C@H]21)OCO4,-0.493% [at 38.5 µM] (inactive)
5,COC1=CC(=O)O[C@@H](/C=C/c2ccccc2)[C@@H]1O,5.04% (inactive)
6,CCOC(=O)N1CCC(NCCNC(=O)c2ccccc2C)CC1,-1.01% (inactive)
7,C=C[C@@]1(C)CC(=O)C2[C@](C)(O1)[C@@H](OC(C)=O)[C@@H](O)[C@H]1C(C)(C)CCC[C@]21C (stereo partly specified),-3.47% [at 11.6 µM] (inactive)
8,O=C1N(CC2CCCCN2)CCN1c1ccccc1 (stereo unspecified),0.506% (inactive)
9,COc1cc(C(C)=O)ccc1O[C@@H]1O[C@H](CO[C@@H]2O[C@@H](C)[C@H](O)[C@@H](O)[C@H]2O)[C@@H](O)[C@H](O)[C@H]1O,13.7% [at 25.3 µM] (inactive)
10,COC(=O)[C@@]1(O)C=CC[C@@H]2[C@@]3(C)C[C@@H](c4ccoc4)OC(=O)[C@H]3CC[C@]21C,-4.66% [at 38.5 µM] (inactive)
11,COc1ccc(C(=O)O[C@H]2CC(C)=CC[C@@]3(C)[C@@H](OC(C)=O)C[C@@](O)(C(C)C)[C@H]23)cc1,3.07% [at 25.3 µM] (inactive)
12,CC1(C)CC(=O)N(CCCCN2CCN(c3ncccn3)CC2)C(=O)C1,18.5% (inactive)
13,COc1cc(/C=C/C(=O)OC2CC(C)=C(C(=O)O)/C2=C/CO[C@@H]2O[C@H](CO)[C@@H](O)[C@H](O)[C@H]2O)ccc1O (stereo partly specified),-0.747% [at 25.3 µM] (inactive)
14,CC(=O)OCC1=C[C@H](O)[C@@H]2C(C(=O)O)=CO[C@@H](O[C@@H]3O[C@H](CO)[C@@H](O)[C@H](O)[C@H]3O)[C@H]12,6.83% [at 25.3 µM] (inactive)
15,C=CC(C)(C)O[C@@H]1O[C@H](CO[C@@H]2OC[C@](O)(CO)[C@H]2O)[C@@H](O)[C@H](O)[C@H]1O,2.38% [at 38.5 µM] (inactive)
16,COC(=O)[C@@H]1C2CC3c4[nH]c5ccccc5c4CCN3CC2CC[C@@H]1O (stereo partly specified),-1.07% (inactive)
17,FC(F)(F)c1cc(C(F)(F)F)c2ccc3nc(-c4nnco4)cn3c2n1,1.76% (inactive)
18,COC(=O)C1=COC(OC2OC(CO)C(O)C(O)C2O)C2C1CC(OC(=O)C(O)CC(=O)O)C2C (stereo unspecified),6.82% [at 25.3 µM] (inactive)
